Data as given in PubChem BioAssay AID651815 (National Center for Advancing Translational Sciences (NCATS), 2012).
Screen size: about 2,100 compounds; about 1,100 (52%) were called active. About 29% were inconclusive and are not listed. Calls follow the shape of the dose curve; as a rule, active = well fitted inhibition curve with a large enough effect; inconclusive = small, poorly fitted or top-dose-only effect; inactive = no such curve, though single readings can be large or run the other way. The set was probably picked from earlier hits. Some of the results follow.

Target: DNA dC->dU-editing enzyme APOBEC-3F (Homo sapiens) (UniProt Q8IUX4)
Sequence (Q8IUX4 whole entry, looked up): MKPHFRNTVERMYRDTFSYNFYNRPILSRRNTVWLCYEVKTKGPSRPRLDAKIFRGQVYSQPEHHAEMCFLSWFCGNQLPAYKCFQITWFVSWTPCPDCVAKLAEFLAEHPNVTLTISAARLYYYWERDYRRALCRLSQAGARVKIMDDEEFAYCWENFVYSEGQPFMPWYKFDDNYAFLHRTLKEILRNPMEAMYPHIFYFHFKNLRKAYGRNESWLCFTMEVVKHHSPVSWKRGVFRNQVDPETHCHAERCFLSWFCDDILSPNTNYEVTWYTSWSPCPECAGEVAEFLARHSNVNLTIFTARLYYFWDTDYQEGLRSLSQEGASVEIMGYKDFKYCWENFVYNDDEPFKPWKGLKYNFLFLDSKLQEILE
Experiment: qHTS for inhibitors of Vif-A3F interactions: Cherry picks counterscreen; also: nearly all actives have a fitted effect of over 65% in size
Conditions: HeLa A3F-eYFP/Vif cells, eYFP fluorescence, 24 h; series mostly up to 46.1 µM; activity, negative = inhibitor: at the top concentration
Summary of the method: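 Rescue of Vif-driven A3F-eYFP degradation read as cellular eYFP fluorescence after 24 h compound exposure (several concentrations) in stable HeLa cells; MG132 (2 mM stock) as positive control.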
% is scaled to controls: 0 for no effect and ±100 for the full control effect; potency is read from the fitted curve at half-maximal effect.

SMILES	Potency	activity, negative = inhibitor
Cc1cccc(C)c1OCC(=O)N/N=C/c1ccc2c(c1)OCO2	3.53 µM (active)	–
N#C/C(=C/c1cccs1)c1ccccn1	15.8 µM (active)	–
Nc1c(C(=O)Nc2ccc(S(=O)(=O)N3CCCC3)cc2)sc2nc3ccc(OC(F)(F)F)cc3cc12	23.1 µM (active)	–
COc1ccc(S(=O)(=O)Nc2cccc(-c3ccc4nncn4n3)c2)cc1	3.14 µM (active)	–
Cn1cccc1/C=C1\SC(=Nc2ccccc2)NC1=O	5.59 µM (active)	–
Cc1ccc(NC(=O)/C(C#N)=C\c2ccc(-c3ccc(Cl)cc3)o2)c(C)c1	13 µM (active)	–
CCN(CC)CCCNc1ccc2ncn3c4ccc(O)cc4c(=O)c1c23	20.6 µM (active)	–
Cc1nc2c3ccccc3n(Cc3ccccc3F)c2s1	17.7 µM (active)	–
Cn1ncc(N=Cc2c(O)ccc3ccccc23)c1C(=O)Nc1cccc(Cl)c1	14.6 µM (active)	–
Cc1ccc(C(=O)c2cc([N+](=O)[O-])ccc2N2CCOCC2)cc1C	1.77 µM (active)	–
COc1cc(C=C2C(=O)c3ccccc3C2=O)cc(OC)c1OC	–	-9.75% (inactive)
CC(C)(C)c1ccc(C(=O)C[n+]2cccc3cc(Cl)ccc32)cc1	18.4 µM (active)	–
OCCCn1c(C2CCCN2c2nc(-c3ccc(Cl)cc3)cs2)nc2cc(Cl)c(Cl)cc21 (stereo unspecified)	–	-7.33% (inactive)
CCN1/C(=C/c2cccc[n+]2C)Sc2ccc(OC)cc21	20.6 µM (active)	–
Cc1nnc(N2C(=O)c3cccc4c([N+](=O)[O-])ccc(c34)C2=O)s1	20.6 µM (active)	–
CN(C)c1ccc(/C=C2\Cc3ccccc3C2=O)cc1	2.91 µM (active)	–
CCCC(=O)Nc1nc2ccc(NC(=O)c3ccccc3F)cc2s1	4.44 µM (active)	–
CCOC(=O)c1ccc(NC(=O)CSc2nc(-c3ccc(F)cc3)cc(C(F)(F)F)c2C#N)cc1	18.4 µM (active)	–
COc1ccc(OC)c(-c2cc(-c3cccnc3)nc(N)c2C#N)c1	3.53 µM (active)	–
CC(O)CN(CC(C)O)c1ccc2c(c1)Cc1cc([N+](=O)[O-])ccc1-2 (stereo unspecified)	2.31 µM (active)	–
O=C(/C=C/c1ccc([N+](=O)[O-])o1)NNC(=O)c1ccc(F)cc1	2.8 µM (active)	–
CC(=O)/C(=C\N(C)C)Sc1ccc(Cl)cc1	–	4.05% [at 36.9 µM] (inactive)
Cc1cc(/C=C2\SC(=S)N(Cc3ccco3)C2=O)c(C)n1-c1ccccc1	23.1 µM (active)	–
C=CCN1C(=O)/C(=C/c2ccc(O)c(OC)c2)S/C1=N/c1nccs1	–	46.6% (inactive)

SMILES	Potency	activity, negative = inhibitor
C[C@@H]1O[C@@H](O[C@@H]2C(=O)c3c(O)cc(O)cc3O[C@H]2c2ccc(O)c(O)c2)[C@H](O)[C@H](O)[C@H]1O	–	4.26% [at 36.9 µM] (inactive)
CC[n+]1ccccc1/C=C1\Sc2ccc(C)cc2N1C	20.6 µM (active)	–
Cc1ccc(O)c(Nc2c3ccccc3nc3ccccc23)c1	–	-4.44% (inactive)
CCOc1cc(S(=O)(=O)NCc2ccc(OC)cc2)c(OCC)cc1-n1cnnn1	12.5 µM (active)	–
N#CCSc1ccccc1NC(=O)CN1C(=O)C2CC=CCC2C1=O (stereo unspecified)	14 µM (active)	–
Cc1ccc2c(/C=C/c3c[nH]c4ccccc34)ccnc2c1C	8.2 µM (active)	–
CN(C)c1ccc(/C=C2/C[N+](C)(C)C/C(=C/c3ccc(N(C)C)cc3)C2=O)cc1	7.31 µM (active)	–
CC(=O)Nc1cccc(-c2ccnc3c2CC(C(=O)Nc2ccc4c(c2)OCO4)O3)c1 (stereo unspecified)	4.44 µM (active)	–
COc1ccc(NC2=CC(=O)CC(c3ccccc3)C2)c(OC)c1 (stereo unspecified)	5.59 µM (active)	–
CC1=C/C(=C\C=C(C#N)C#N)N(C)c2ccccc21	3.26 µM (active)	–
CCN(CC)c1nc2ccccc2nc1C(C#N)C(=O)NCCc1ccccc1 (stereo unspecified)	7.31 µM (active)	–
O=C(c1cc(-c2ccncc2)nc2ccccc12)N1CCN(c2ccccn2)CC1	6.27 µM (active)	–
O=C(NCCN1C(=O)S/C(=C\c2ccc(OC(F)F)cc2)C1=O)c1cnccn1	7.04 µM (active)	–
O=C(NC(=S)N1CCN(C2CCCCC2)CC1)c1ccccc1	–	-3.42% (inactive)
Cc1cc2nc3c(=O)n(Cc4ccccc4)c(=O)[nH]c3nc2cc1N	0.125 µM (active)	–
COc1ccc(NC(=O)CSc2nc3c(oc4ccccc43)c(=O)n2Cc2ccco2)cc1Cl	18.4 µM (active)	–
COc1ccc(/C=C2\Oc3cc(OC(=O)N4CCOCC4)ccc3C2=O)c(OC)c1	–	-8.95% (inactive)
COC(=O)COc1cccc2c(=O)n(CC(=O)NCc3ccccc3)ccc12	4.44 µM (active)	–
CCOC(=O)c1c(-c2ccc(OC)cc2)csc1/N=C/C1=C(O)CCCC1=O	–	-3.87% (inactive)
O=C(/C=C/c1ccco1)N1CCc2ccccc21	–	-25.8% (inactive)
COc1ccccc1Nc1nnc(SCC2CCCCO2)s1 (stereo unspecified)	14 µM (active)	–
CCc1cccc2cc3c(N)c(C(=O)Nc4ccc(S(=O)(=O)N5CCCC5)cc4)sc3nc12	6.27 µM (active)	–
COC(=O)c1cnc(Nc2cc(C)ccc2OC)c2ccccc12	–	-11% (inactive)
c1ccc2c(c1)nc(N1CCOCC1)c1nnnn12	20.6 µM (active)	–

SMILES	Potency	activity, negative = inhibitor
CCOC(=O)c1[nH]c(C)c(C(=O)Nc2cc(OC)ccc2OC)c1C	1.77 µM (active)	–
CCCC(=O)NC(c1ccc(OC)cc1)c1ccc2cccnc2c1O (stereo unspecified)	–	-1.01% (inactive)
Cc1cccc2[nH]cc(/C=C3/C=Nc4ccccc43)c12	20.6 µM (active)	–
COc1ccc(CCNC(=O)CC2(CC3=NS(=O)(=O)c4ccccc4N3)CCCC2)cc1OC	–	-12% [at 36.9 µM] (inactive)
Cn1c(=O)c2cc(NC(=O)Cc3cccc4ccccc34)ccc2n1-c1ccccc1	7.04 µM (active)	–
Cc1ccc(F)c(S(=O)(=O)NC(=O)C2(C)CCN2C(=O)Cc2ccc(Cl)cc2Cl)c1 (stereo unspecified)	–	-5.01% [at 36.9 µM] (inactive)
CCCCCCc1cc2cc(-c3nnc(-c4ccccc4)o3)c(=O)oc2cc1O	3.53 µM (active)	–
COc1cc(/C=C(/C#N)c2nc3ccccc3[nH]2)ccc1OCC(=O)Nc1ccccc1C(C)C	13 µM (active)	–
CSc1nc(N)c(C#N)c(-c2ccccc2Cl)c1C#N	–	-26.6% [at 36.9 µM] (inactive)
COCc1ccc(O)c2ncccc12	–	-0.742% [at 36.9 µM] (inactive)
C/C(=N\NC(=O)c1cc(C)nc2ccccc12)c1ccncc1	–	-7.52% [at 36.9 µM] (inactive)
O=C(Nc1nc(-c2ccccn2)cs1)C1CCCC1	–	4.01% (inactive)
Cc1cc(C)c(C(=O)N(CCN(C)C)CC2CCCN(Cc3ccccc3F)C2)o1 (stereo unspecified)	–	-1.53% (inactive)
COc1cc(C(=O)N/N=C(\C)c2ccccn2)cc(OC)c1OC	0.559 µM (active)	–
COc1cc(N2CCCC2)c(OC)cc1/C=C(/C#N)c1ccc(F)cc1	9.2 µM (active)	–
C=CCn1c(SCc2c(C)noc2C)nc2cc(C(=O)O)ccc2c1=O	17.7 µM (active)	–
Cc1ccc(/C=N/NC(=O)c2cc(C)oc2C)cc1	7.04 µM (active)	–
CC(C)OC(=O)c1cc(C(=O)c2cc(F)ccc2O)coc1=N	20.6 µM (active)	–
Nc1c(C(=O)N/N=C/c2ccccc2Cl)oc2nc(-c3ccccc3)cc(-c3ccco3)c12	10.3 µM (active)	–
Cc1ccc(/C=C/c2ccc(N(C)C)cc2)[n+](C)c1	15.8 µM (active)	–
Cc1ccc(O)c(NC(=O)c2cc(-c3ccccc3O)no2)c1	20.6 µM (active)	–
CN1C(=O)N(C)c2ccc(C=O)c3cccc1c23	–	14.9% (inactive)
COC(=O)c1sc2cc([N+](=O)[O-])cc(SCC(C)C)c2c1N	11.6 µM (active)	–
O=C(COc1ccccc1)NC(=S)Nc1cccc2c(O)cccc12	–	-26.3% [at 36.9 µM] (inactive)

SMILES	Potency	activity, negative = inhibitor
O=C1OC(/C(=C\Nc2cc(Cl)ccc2O)[N+](=O)[O-])c2ccccc21 (stereo unspecified)	–	-22.5% [at 36.9 µM] (inactive)
C/C(CCC(C)C)=N\NC(=S)NCc1ccccc1	–	0.97% (inactive)
COc1cc(C(=O)Nc2ccc3ccccc3c2)cc(OC)c1OC	3.14 µM (active)	–
CCNC(=S)N/N=C(\C)c1ccc(N2CCOCC2)cc1	–	-2.23% (inactive)
O=C1CC(c2ccccc2F)c2cc3c(cc2N1)CCC3 (stereo unspecified)	2.5 µM (active)	–
Cc1ccc(CNC(=O)c2cccc(Nc3nc4ccccc4n4nnnc34)c2)cc1	20.6 µM (active)	–
Cc1ccc(N2C(=O)c3cccc4c(N5CCN(C)CC5)ccc(c34)C2=O)c2cccnc12	14 µM (active)	–
O=C(Nc1ccc(Cl)cn1)c1cccc(S(=O)(=O)N2CCCCCC2)c1	–	6.39% [at 36.9 µM] (inactive)
COc1ccc(-c2cnnc(N/N=C/c3ccc(O)c(OC)c3)n2)cc1	9.94 µM (active)	–
COc1ccc(-n2nnnc2-c2ccccc2)cc1	2.5 µM (active)	–
CCN1CCN(c2c(/C=C3\SC(=S)N(Cc4ccco4)C3=O)c(C)c(C#N)c(=O)n2C)CC1	14.6 µM (active)	–
COc1ccc(NC(=O)C2(C)Cc3c(-c4cccc(NC(C)=O)c4)ccnc3O2)cn1 (stereo unspecified)	7.04 µM (active)	–
O=c1[nH]c2ccccc2n2c(C(F)(F)F)nnc12	16.4 µM (active)	–
CN1/C(=C\C=C(C#N)C#N)C(C)(C)c2ccccc21	16.4 µM (active)	–
Cc1cc(/C=C2\SC(=Nc3ccccc3)NC2=O)c(C)n1-c1ccc(S(N)(=O)=O)cc1	1.98 µM (active)	–
Cc1cnc(NC(=O)CC(C)c2ccccc2)s1 (stereo unspecified)	5.59 µM (active)	–
CCCOc1ccccc1C1CC(=O)Nc2cc3c(cc21)OCO3 (stereo unspecified)	3.96 µM (active)	–
COc1ccccc1/C=N/NC(=S)Nc1cccnc1	–	-15.7% (inactive)
CCN(CC)c1ccc(C=NNc2ccc([N+](=O)[O-])cn2)cc1	10.3 µM (active)	–
O=C(/C=C/c1cccs1)NCc1ccc2c(c1)OCO2	–	-0.325% (inactive)
CCOC(=O)N1CCc2c(sc3c2C(=O)NC(c2ccc(N(C)C)cc2)N3)C1 (stereo unspecified)	9.2 µM (active)	–
N=c1n(CC(=O)c2ccc([N+](=O)[O-])cc2)c2ccccc2n1Cc1ccccc1	20.6 µM (active)	–
Cn1c(=O)c2c(nc(NC3CCCC3)n2C)n(C)c1=O	–	7.15% (inactive)
Cc1c(C(=O)Nc2ccc(C(C)C)cc2)sc2nc3n(c(=O)c12)CCC3	–	-7.16% (inactive)
